This note sets out measurements from PubChem BioAssay (NCI).

Some test systems named below: T-47D breast; BT-549 breast; MDA-MB-435 melanoma; SW-620 colon; MCF7 breast; HCT-116 colon; HCC-2998 colon; KM12 colon.
What all share (assay): NCI-60 one-dose screen, 48 h (100 = growth as untreated, 0 = no growth, -100 = all killed)
Settings in all cases: 10 µM unless noted

Molecules are shown by their SMILES. This is part of a sample that, as a whole, favours compounds with a hit. Of some 83,000 tested, about 20% had one in any assay.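 Each cell line was grown in a 96-well plate and treated with one concentration of compound for 48 hours. Values below 10 were considered active.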 A number with no mark means an inactive call. Calls of active or inactive are those of the source.

`O=C(Cn1c2ccccc2c2ccncc21)N/N=C/c1c[nH]c2ccccc12`: the growth is 90.2% in the assay on T-47D breast; 94.4% with BT-549 breast; 33.8% in the assay on MDA-MB-435 melanoma; 34.3% with SW-620 colon; 37.8% in the assay on MCF7 breast; 4.33% (active) in the assay with HCT-116 colon. For the same molecule, the growth with HCC-2998 colon was 87.5%; with KM12 colon, 60.5%.

For `CC1CCc2cc(F)cc3c(=O)c(C(=O)O)cn1c23` (stereo not given), the growth is 99.7% with T-47D breast; 104% in the assay on BT-549 breast; 94.8% in the assay with MDA-MB-435 melanoma; 106% with SW-620 colon; 112% in the assay on MCF7 breast; 105% in the assay on HCT-116 colon. Moreover, the growth with HCC-2998 colon is 105%; in the assay with KM12 colon, 102%.

With `CN(C)c1ccc(/C=c2\s/c(=C\C(=O)C(C)(C)C)[nH]c2=O)cc1`, the growth with T-47D breast is 81.4%; with BT-549 breast, 97.3%; in the assay with MDA-MB-435 melanoma, 89.3%; in the assay with SW-620 colon, 101%; with MCF7 breast, 86.7%; with HCT-116 colon, 91.2%. Also, the growth in the assay on HCC-2998 colon was 107%; with KM12 colon, 81.9%.

Turning to `OC(COc1ccccc1Cl)CN1CCN(c2ccc(Cl)cc2)CC1` (stereo not given), the growth is 101% in the assay with T-47D breast; 89.9% in the assay with BT-549 breast; 105% with MDA-MB-435 melanoma; 108% with SW-620 colon; 90.2% in the assay on MCF7 breast; 96.4% in the assay with HCT-116 colon. In addition, the growth with HCC-2998 colon was 102%; in the assay with KM12 colon, 100%.

For the molecule `Nc1nc(Cl)c2c(C(F)(F)F)cn(CC3CCNCC3)c2n1`, the growth with T-47D breast was 104%; in the assay on BT-549 breast it was 103%; in the assay on MDA-MB-435 melanoma, 76.5%; in the assay with SW-620 colon it was 22.4%; in the assay on MCF7 breast, 103%; in the assay with HCT-116 colon it was 48.3%. Besides, the results for the growth in the assay with HCC-2998 colon and in the assay on KM12 colon were 78.9% and 101%, respectively.

On to `O=C(Nc1ccc(-n2cc(-c3ccncc3)c(-c3ccc(O)c(Cl)c3)n2)cc1)c1ccc(Cl)c(C(F)(F)F)c1`, for which the growth in the assay on T-47D breast is 39.8%; in the assay with BT-549 breast, 14.9%; with MDA-MB-435 melanoma it was 16%; in the assay on SW-620 colon, 26.7%; in the assay on MCF7 breast, 20.9%; in the assay on HCT-116 colon it was 9.26% (active). For the same molecule, the growth with HCC-2998 colon was 25.9%; with KM12 colon, 15%.

In the case of `C#C[C@@]1(O)[C@@H](CO)O[C@@H](n2cc(C(F)(F)F)c3c(N)ncnc32)[C@@H]1O`, the growth in the assay with T-47D breast is -19.3% (active); in the assay with BT-549 breast, -12.1% (active); in the assay with MDA-MB-435 melanoma it was 14.7%; in the assay with SW-620 colon, 4.55% (active); in the assay on MCF7 breast, 1.74% (active); in the assay with HCT-116 colon, 4.15% (active). The figures for the growth in the assay on HCC-2998 colon and in the assay with KM12 colon were 3.76% (active) and 6.52% (active), respectively.

For the molecule `Cc1nccc2c3ccc(OCc4cn(Cc5ccc(Br)cc5)nn4)cc3n(CCCc3ccccc3)c12`, the growth is 93.3% in the assay on T-47D breast; 88.2% in the assay with BT-549 breast; 96.7% with MDA-MB-435 melanoma; 97.8% in the assay on SW-620 colon; 75.2% in the assay on MCF7 breast; 63.6% in the assay on HCT-116 colon. In addition, the growth was 84.7% in the assay with HCC-2998 colon and 92.6% in the assay with KM12 colon.

With `CCC(CC(C)C)Nc1ccc(NC(CC)CC(C)C)cc1` (stereo not given), the growth in the assay on T-47D breast was 69.2%; in the assay on BT-549 breast it was 97.1%; with MDA-MB-435 melanoma, 107%; in the assay on SW-620 colon it was 84.2%; in the assay on MCF7 breast, 89.5%; in the assay on HCT-116 colon, 59.2%. In addition, the growth in the assay with HCC-2998 colon is 95.6%; in the assay with KM12 colon it was 63.2%.

For the molecule `CC(Cc1cccc(C(F)(F)F)c1)NCCOC(=O)c1ccccc1` (stereo not given), the growth in the assay with T-47D breast is 105%; in the assay on BT-549 breast, 109%; in the assay on MDA-MB-435 melanoma it was 102%; with SW-620 colon it was 103%; in the assay on MCF7 breast it was 106%; with HCT-116 colon, 100%. The values for the growth in the assay with HCC-2998 colon and in the assay with KM12 colon were 109% and 114%, respectively.

On to `COc1ccc(-c2nnc(SCC(=O)Nc3ccc(C(=O)/C=C/c4ccc(Cl)cc4)cc3)o2)cc1OC`, for which the growth in the assay with T-47D breast was 90.1%; in the assay on BT-549 breast it was 57.3%; in the assay with MDA-MB-435 melanoma, 81.1%; in the assay on SW-620 colon it was 101%; in the assay with MCF7 breast it was 57.5%; with HCT-116 colon, 75.6%. For the same molecule, the figures for the growth with HCC-2998 colon and with KM12 colon were 96% and 97.9%, respectively.

Take `COc1cc(/C=C\c2cc(/C=C\c3ccc(O)c(OC)c3)n(C(=O)CNc3ccccc3OC)n2)ccc1O`: the growth in the assay with T-47D breast is 91.8%; in the assay on BT-549 breast, 66%; in the assay on MDA-MB-435 melanoma, 6.34% (active); in the assay on SW-620 colon, 36.4%; in the assay with HCC-2998 colon, 112%; in the assay on KM12 colon it was 46.2%.

`CCCCn1c(-c2cccc(OC)c2)nc2cc(OC)c(OC)cc2c1=O`: the growth in the assay on T-47D breast was 91.6%; with BT-549 breast, 283%; with MDA-MB-435 melanoma it was 115%; with SW-620 colon, 102%; with MCF7 breast it was 97.9%; with HCT-116 colon, 89.3%. For the same molecule, the growth with HCC-2998 colon was 103%; in the assay with KM12 colon it was 108%.

Consider `O=C(NOC1OC(CO)C(O)C(O)C1O)Nc1ccccc1` (stereo not given), for which the growth is 78.7% in the assay on T-47D breast; 110% in the assay on BT-549 breast; 102% in the assay on MDA-MB-435 melanoma; 106% in the assay with SW-620 colon; 87.9% with MCF7 breast; 105% in the assay on HCT-116 colon. Also, the growth in the assay on KM12 colon was 105%.

Turning to `CCN(CC)C(=O)C1CCN(C(=O)c2ccccc2)CC1`, the growth is 98.4% in the assay on T-47D breast; 93.8% in the assay with BT-549 breast; 104% in the assay with MDA-MB-435 melanoma; 101% in the assay on SW-620 colon; 96.6% with MCF7 breast; 99.2% in the assay on HCT-116 colon. In addition, the growth with HCC-2998 colon was 106%; in the assay with KM12 colon, 101%.

In the case of `CCC1S/C(=N\N=C(/C)c2ccco2)N(c2ccccc2)C1=O` (stereo not given), the growth with T-47D breast is 107%; in the assay on BT-549 breast it was 106%; with MDA-MB-435 melanoma, 92.7%; in the assay with SW-620 colon it was 119%; in the assay on MCF7 breast, 81%; with HCT-116 colon, 68.6%. In addition, the growth was 112% with HCC-2998 colon and 86.1% in the assay with KM12 colon.
